From PubChem BioAssay (EPA / NIEHS) come the findings set out here.

Holding throughout (settings): mRNA level, 48 h; actives raise or lower the signal
Read-out in assay [1]: Apoptosis regulator Bcl-2 (Homo sapiens) (UniProt P10415)
Nature of the assay: LTEA_HepaRG_BCL2: Life Technologies and Expression Analysis (LTEA) Assay for Bcl-2 gene using HepaRG (AID 2283475). In short, it runs like this: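 Expression change of BCL2 mRNA in HepaRG after 48 h dosing, quantified by TaqMan qRT-PCR against three endogenous controls. Concentration-response used eight points up to 100 uM, vehicle 0.5% DMSO.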

Read-out in assay [2]: Bcl-2 (BID) gene, BID (gene 637)
The assay can be described thus: LTEA_HepaRG_BID: Life Technologies and Expression Analysis (LTEA) Assay for Bcl-2 (BID) gene using HepaRG (AID 2283476). In short, it runs like this:
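Gain or loss of BID expression is fitted relative to 0.5% DMSO vehicle. Human HepaRG liver cells received a 48 h chemical exposure over an eight-point concentration range.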

Read-out in a further assay: Caspase-3 (Homo sapiens) (UniProt P42574)
The assay can be described thus: LTEA_HepaRG_CASP3: Life Technologies and Expression Analysis (LTEA) Assay for cysteine-aspartic acid protease (CASP3) using HepaRG (AID 2283477). In short, it runs like this:
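HepaRG, 48 h exposure, 8 conc. (top 100 uM, half-log steps, duplicate), 0.5% DMSO vehicle; qRT-PCR of CASP3 transcript, housekeeping-normalised (ACTB/GAPDH/POLR2A); bidirectional curve fit vs DMSO baseline.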

Read-out in assay [3]: Cytochrome P450 (CYP24A1), CYP24A1 (gene 1591)
Nature of the assay: LTEA_HepaRG_CYP24A1: Life Technologies and Expression Analysis (LTEA) Assay for Cytochrome P450 (CYP24A1) using HepaRG (AID 2283478). In short, it runs like this:
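qRT-PCR read-out: CYP24A1 transcript levels normalized to three housekeeping genes, bidirectional curve fits against 0.5% DMSO baseline. Human HepaRG cells treated 48 h with chemicals at eight concentrations from 100 uM in half-log steps.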

Read-out in assay [4]: Cytochrome P450 (CYP1A2), CYP1A2 (gene 1544)
The assay can be described thus: LTEA_HepaRG_CYP1A2: Life Technologies and Expression Analysis (LTEA) Assay for Cytochrome P450 (CYP1A2) using HepaRG (AID 2283479). Put shortly:
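HepaRG, 48 h exposure, top 100 uM, half-log 8-pt, 0.5% DMSO vehicle, duplicates. Readout: TaqMan qRT-PCR of CYP1A2 mRNA, housekeeping-normalized (ACTB/GAPDH/POLR2A). Gain/loss fit relative to DMSO baseline.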

Read-out in assay [5]: cysteine-aspartic acid protease (CASP8), CASP8 (gene 841)
The assay can be described thus: LTEA_HepaRG_CASP8: Life Technologies and Expression Analysis (LTEA) Assay for cysteine-aspartic acid protease (CASP8) using HepaRG (AID 2283480). In short, it runs like this:
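Differentiated human HepaRG cells, plated 48 h then switched to serum-free induction medium, were exposed in duplicate for 48 h to 8 half-log concentrations up to 100 uM in 0.5% DMSO. CASP8 mRNA was quantified by qRT-PCR, normalized to ACTB/GAPDH/POLR2A.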

Read-out in assay [6]: Cytochrome P450 (CYP2B6), CYP2B6 (gene 1555)
Nature of the assay: LTEA_HepaRG_CYP2B6: Life Technologies and Expression Analysis (LTEA) Assay for Cytochrome P450 (CYP2B6) using HepaRG (AID 2283481). In short, it runs like this:
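Read-out is CYP2B6 mRNA by TaqMan qRT-PCR, normalized to three housekeeping genes and fitted bidirectionally against 0.5% DMSO baseline. Human HepaRG cells received test chemicals for 48 h, top concentration 100 uM, half-log dilutions.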

Read-out in assay [7]: Cytochrome P450 2C19 (Homo sapiens) (UniProt P33261)
The assay can be described thus: LTEA_HepaRG_CYP2C19: Life Technologies and Expression Analysis (LTEA) Assay for CYP2C19 using HepaRG (AID 2283482). In short, it runs like this: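 HepaRG, 48 h chemical exposure, 8-pt half-log series from 100 uM in 0.5% DMSO, duplicates. Readout: CYP2C19 mRNA by TaqMan qRT-PCR, housekeeping-normalized. Bidirectional fit vs DMSO baseline; phenobarbital 1mM as induction control.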

Read-out in another assay: CYP2C8 (gene 1558)
Nature of the assay: LTEA_HepaRG_CYP2C8: Life Technologies and Expression Analysis (LTEA) Assay for CYP2C8 using HepaRG (AID 2283483). In short, it runs like this: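 Differentiated human HepaRG cells were exposed for 48 h in serum-free induction medium to eight half-log concentrations up to 100 uM in 0.5% DMSO, in duplicate. CYP2C8 mRNA was measured by TaqMan qRT-PCR, normalized to ACTB, GAPDH and POLR2A, and fitted bidirectionally against DMSO.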

Read-out in the next assay: CYP2C9 (gene 1559)
The assay can be described thus: LTEA_HepaRG_CYP2C9: Life Technologies and Expression Analysis (LTEA) Assay for CYP2C9 using HepaRG (AID 2283484). Put shortly:
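Differentiated human HepaRG cells were exposed 48 h in serum-free induction medium to eight half-log concentrations up to 100 uM in 0.5% DMSO. CYP2C9 mRNA was measured by qRT-PCR, normalized to ACTB, GAPDH and POLR2A, and fitted bidirectionally against DMSO.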

Calls of active or inactive are those of the source. How the source made its calls: active means hit-call score of the fitted dose curve at least 0.9, where 1 is the maximum; inactive means score below 0.9.

Sequence of Caspase-3 (Homo sapiens) (P42574 whole entry, looked up): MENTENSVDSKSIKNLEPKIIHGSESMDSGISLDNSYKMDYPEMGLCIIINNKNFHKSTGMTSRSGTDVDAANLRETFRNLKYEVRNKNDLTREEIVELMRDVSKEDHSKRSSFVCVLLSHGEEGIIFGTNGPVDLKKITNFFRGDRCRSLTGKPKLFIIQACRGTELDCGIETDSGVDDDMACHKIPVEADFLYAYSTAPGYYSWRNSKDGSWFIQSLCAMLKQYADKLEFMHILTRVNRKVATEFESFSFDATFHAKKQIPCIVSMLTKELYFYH
Sequence of Cytochrome P450 2C19 (Homo sapiens) (P33261 whole entry, looked up): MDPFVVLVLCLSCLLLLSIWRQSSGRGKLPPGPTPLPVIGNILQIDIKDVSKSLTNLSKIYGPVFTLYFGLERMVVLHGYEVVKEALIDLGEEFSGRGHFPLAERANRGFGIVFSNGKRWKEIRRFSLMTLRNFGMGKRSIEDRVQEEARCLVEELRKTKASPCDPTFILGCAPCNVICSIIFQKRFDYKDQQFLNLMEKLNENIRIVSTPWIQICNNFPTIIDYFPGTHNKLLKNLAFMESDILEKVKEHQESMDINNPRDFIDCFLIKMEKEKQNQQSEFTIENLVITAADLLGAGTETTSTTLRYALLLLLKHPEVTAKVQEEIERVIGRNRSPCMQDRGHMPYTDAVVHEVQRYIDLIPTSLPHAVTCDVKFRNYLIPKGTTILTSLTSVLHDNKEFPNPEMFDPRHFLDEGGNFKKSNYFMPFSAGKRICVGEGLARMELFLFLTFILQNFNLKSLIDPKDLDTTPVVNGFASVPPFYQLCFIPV
Sequence of Apoptosis regulator Bcl-2 (Homo sapiens) (P10415 whole entry, looked up): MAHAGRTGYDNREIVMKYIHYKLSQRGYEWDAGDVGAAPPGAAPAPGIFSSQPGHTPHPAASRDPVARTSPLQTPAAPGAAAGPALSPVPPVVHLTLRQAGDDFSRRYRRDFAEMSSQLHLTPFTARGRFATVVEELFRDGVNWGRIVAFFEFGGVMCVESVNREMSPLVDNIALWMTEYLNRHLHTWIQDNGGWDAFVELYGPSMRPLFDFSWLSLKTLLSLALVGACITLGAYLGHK

In the case of `CCCCCCCCCc1ccc(O)cc1`, the call (in [1]; in assay [2]; in the assay with Caspase-3 (Homo sapiens); in assay [3]; in assay [4]; in [5]) was inactive. Also, the call (in [6]; in assay [7]; with CYP2C8 (gene 1558); with CYP2C9 (gene 1559)) was inactive.
In general, AC50 refers to the midpoint of the concentration-response curve, whichever way the signal moves. For `ClC(Cl)=C(c1ccc(Cl)cc1)c1ccc(Cl)cc1`, the call (in [1]; in assay [2]; with Caspase-3 (Homo sapiens); in assay [3]; in assay [4]; in [5]) was inactive. Moreover, the outcome in the assay with CYP2C9 (gene 1559) was inactive. The results for the concentration at half-maximal activity (AC50) (in assay [6]; in assay [7]; with CYP2C8 (gene 1558)) were 1.59 µM (active), 7.61 µM (active) and 3.63 µM (active), respectively.
`Cc1ccccc1CO[C@@H]1C[C@@]2(C(C)C)CC[C@]1(C)O2`: the outcome (in [1]; in assay [2]; with Caspase-3 (Homo sapiens); in [3]; in assay [5]; with CYP2C9 (gene 1559)) was inactive. The half-maximal activity concentration (AC50) in [4] is 76.3 µM (active); in assay [6], 15.9 µM (active); in assay [7], 32.5 µM (active); with CYP2C8 (gene 1558) it was 50 µM (active).
Regarding `CCOC(=O)C(O)(c1ccc(Cl)cc1)c1ccc(Cl)cc1`, the outcome (in assay [1]; in assay [2]; with Caspase-3 (Homo sapiens); in assay [3]; in assay [5]; in [7]) was inactive. Besides, in the assay with CYP2C9 (gene 1559), the compound was called inactive. The concentration at half-maximal activity (AC50) in assay [4] is 66.5 µM (active); in assay [6], 69.1 µM (active); with CYP2C8 (gene 1558), 21.6 µM (active).
As for `CCCCCCCCCC[N+](C)(C)CCCCCCCCCC`, the compound was called inactive in [1], in assay [2], in assay [3], in [4], in [5] and in assay [6]. Further, the outcome (in assay [7]; with CYP2C8 (gene 1558)) was inactive. The AC50 was 75.9 µM (active) with Caspase-3 (Homo sapiens) and 60 µM (active) in the assay with CYP2C9 (gene 1559).
On to `CCCCCCOC(=O)c1ccccc1C(=O)OCCCCCC`, for which the outcome (in assay [1]; in [2]; with Caspase-3 (Homo sapiens); in assay [3]; in assay [5]; in [6]) was inactive. Moreover, the compound was classed as inactive (in assay [7]; with CYP2C8 (gene 1558); in the assay with CYP2C9 (gene 1559)). Also, the AC50 in assay [4] is 50 µM (active).
For the compound `ClC1=C(Cl)[C@]2(Cl)[C@@H]3[C@H]4C[C@H]([C@@H]5O[C@H]45)[C@@H]3[C@@]1(Cl)C2(Cl)Cl`, the concentration at half-maximal activity (AC50) was 9.92 µM (active) in assay [1], 1.01 µM (active) in assay [6] and 2.63 µM (active) in [7]. The call (in assay [2]; with Caspase-3 (Homo sapiens); in [3]; in assay [4]; in [5]; with CYP2C8 (gene 1558)) was inactive. Besides, in the assay with CYP2C9 (gene 1559), the compound was called inactive.
With `C1CC2OC2CC1C1CO1` (stereo not given), the call (in assay [1]; in assay [2]; in the assay with Caspase-3 (Homo sapiens); in assay [3]; in assay [4]; in assay [5]) was inactive. Moreover, the call (in assay [7]; with CYP2C8 (gene 1558); in the assay with CYP2C9 (gene 1559)) was inactive. The AC50 in [6] is 7.5 µM (active).
`CCOP(=S)(OCC)SCSC(C)(C)C`: the outcome (in assay [1]; in assay [2]; in the assay with Caspase-3 (Homo sapiens); in assay [3]; in assay [4]; in assay [5]) was inactive. Further, the outcome (in [6]; in assay [7]; with CYP2C8 (gene 1558); in the assay with CYP2C9 (gene 1559)) was inactive.
For `COS(=O)(=O)OC`, the call (in assay [1]; in assay [2]; in the assay with Caspase-3 (Homo sapiens); in [3]; in assay [5]; in [6]) was inactive. For the same compound, the outcome (in assay [7]; in the assay with CYP2C8 (gene 1558); in the assay with CYP2C9 (gene 1559)) was inactive. For the same compound, the half-maximal activity concentration (AC50) in assay [4] was 31 µM (active).
For the compound `Cc1cc(O)ccc1Cl`, the call (in assay [1]; in assay [2]; with Caspase-3 (Homo sapiens); in assay [3]; in assay [4]; in [5]) was inactive. For the same compound, the compound was classed as inactive (in assay [6]; in assay [7]; with CYP2C8 (gene 1558); in the assay with CYP2C9 (gene 1559)).
With `Clc1ccc(Cl)cc1`, the outcome (in assay [1]; in [2]; in the assay with Caspase-3 (Homo sapiens); in assay [3]; in assay [4]; in assay [5]) was inactive. The compound was called inactive (in assay [6]; in assay [7]; with CYP2C8 (gene 1558); with CYP2C9 (gene 1559)).
For `CCC(C)(c1ccc(O)cc1)c1ccc(O)cc1`, the compound was called inactive (in assay [1]; in assay [2]; with Caspase-3 (Homo sapiens); in assay [3]; in assay [5]; in assay [6]). The call (in assay [7]; with CYP2C8 (gene 1558); in the assay with CYP2C9 (gene 1559)) was inactive. The AC50 in [4] is 89.2 µM (active).
Turning to `Cc1ccc(O)c(C)c1`, the outcome (in assay [1]; in [2]; in the assay with Caspase-3 (Homo sapiens); in assay [3]; in assay [4]; in assay [5]) was inactive. The call (in assay [6]; in assay [7]; in the assay with CYP2C8 (gene 1558); in the assay with CYP2C9 (gene 1559)) was inactive.
For the compound `Cc1cc2c3c(c1)C(c1ccccc1)=N[C@@H](NC(=O)c1ccncc1)C(=O)N3CC2`, the result (in [1]; in assay [2]; with Caspase-3 (Homo sapiens); in assay [3]; in [5]; in assay [6]) was inactive. Also, the call with CYP2C8 (gene 1558) and with CYP2C9 (gene 1559) was inactive. In addition, the AC50 is 23.1 µM (active) in assay [4] and 3.58 µM (active) in [7].
On to `CCC(C)(CC)c1cc(NC(=O)c2c(OC)cccc2OC)on1`, for which the compound was classed as inactive (in [1]; in [2]; with Caspase-3 (Homo sapiens); in assay [3]; in assay [5]; in the assay with CYP2C9 (gene 1559)). Besides, the AC50 in assay [4] was 10.3 µM (active); in assay [6], 3.2 µM (active); in assay [7] it was 2.36 µM (active); with CYP2C8 (gene 1558) it was 3.26 µM (active).
